Source: PubChem BioAssay (NCI)
The panel holds about 83,000 compounds, 20% with a hit somewhere; the sample as a whole holds those more often.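 A percent growth of 40 corresponds to 60% growth inhibition; 0 means no net growth; -100 means all cells died. Active threshold: below 10.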 Activity calls are given as the source filed them.

Key:
Assay in all cases: NCI-60 one-dose screen, 48 h (100 = growth as untreated, 0 = no growth, -100 = all killed)
Settings in all cases: 10 µM
[1] = system: SN12C renal
[2] = system: UO-31 renal
[3] = system: TK-10 renal
[4] = system: ACHN renal
[5] = system: CAKI-1 renal
[6] = system: A498 renal
[7] = system: CCRF-CEM leukemia
[8] = system: MOLT-4 leukemia
[9] = system: SR leukemia
[10] = system: RPMI-8226 leukemia
[11] = system: OVCAR-8 ovarian
[12] = system: OVCAR-5 ovarian
[13] = system: OVCAR-4 ovarian
[14] = system: SK-OV-3 ovarian
[15] = system: IGROV1 ovarian
[16] = system: OVCAR-3 ovarian
[17] = system: HS 578T breast
[18] = system: NCI/ADR-RES ovarian
[19] = system: T-47D breast

Measured: growth

O=[N+]([O-])c1ccc(Oc2cc(Cl)c(Cl)cc2Cl)c(C(F)(F)F)c1
inactive: [1] 103% | [2] 80.2% | [3] 115% | [4] 96.8% | [5] 92.3% | [6] 90.5% | [7] 93.5% | [8] 87.5% | [9] 100% | [10] 97.3% | [11] 97.8% | [12] 87% | [13] 93.8% | [14] 103% | [15] 96.5% | [16] 105% | [17] 104% | [18] 109% | [19] 107%

O=C1/C(=C\c2ccccc2)CN(C(=O)c2ccccc2)C/C1=C\c1ccccc1
inactive: [2] 43% | [3] 69.8% | [5] 33.3% | [6] 45.1% | [11] 14.3% | [12] 70.5% | [13] 36.5% | [14] 50.1% | [15] 26.6% | [18] 21.9% | [19] 48.7%
active: [1] 5.88% | [4] 3.54% | [7] -0.797% | [8] 2.87% | [9] -33% | [10] -27% | [16] -12.2% | [17] -14.8%

CN(C)C=Nc1cc(Cl)ccc1Cl
inactive: [1] 97.7% | [2] 100% | [3] 116% | [4] 109% | [5] 96.5% | [6] 105% | [7] 97.4% | [8] 108% | [9] 108% | [10] 98.9% | [11] 114% | [12] 104% | [13] 99.9% | [14] 110% | [15] 118% | [16] 113% | [17] 117% | [19] 108%

COc1ccc(-c2nc(-c3nc4cc(Cl)c(Cl)cc4[nH]3)c3ccccn23)cc1
inactive: [1] 81.8% | [2] 36% | [4] 28.5% | [5] 43.5% | [6] 41.5% | [7] 79.1% | [8] 77.3% | [9] 45.6% | [10] 49.9% | [11] 31.6% | [12] 91.6% | [15] 75.9% | [16] 39% | [17] 12.9% | [18] 51.4% | [19] 66.5%
active: [3] 2.57% | [13] -34.2% | [14] -25.1%

COc1cc(NC(=O)c2sc3nc4c(cc3c2N)C(O)CCC4)cc(OC)c1 (configuration not stated)
inactive: [1] 93.5% | [2] 85.1% | [3] 102% | [4] 100% | [5] 90.4% | [6] 55.2% | [7] 68.7% | [8] 63.1% | [9] 16.8% | [10] 88.2% | [11] 97.5% | [12] 100% | [13] 96.6% | [14] 97.4% | [15] 85.7% | [16] 95.3% | [17] 106% | [19] 90.8%

COc1ccc(-c2ccc(-c3ccc(C(=N)N)cn3)o2)cc1
inactive: [1] 74.9% | [2] 30.7% | [3] 117% | [4] 80.6% | [5] 75.1% | [6] 59.4% | [7] 74.3% | [8] 52.7% | [9] 10.3% | [10] 28.3% | [11] 76.3% | [12] 76.9% | [13] 61.4% | [14] 78.4% | [16] 97.1% | [17] 94.1% | [18] 88.1% | [19] 69.1%

CN(C)CCOc1nc2ccccc2c2c1-c1ccc(Cl)cc1C2=O
inactive: [1] 11.3% | [4] 10.1% | [6] 25.2% | [12] 18.3% | [14] 11.5% | [19] 11.9%
active: [2] -33.1% | [3] -16.4% | [5] -13.7% | [7] 2.75% | [8] 1.17% | [9] -6.41% | [10] -23.4% | [11] 2.21% | [13] -6.28% | [16] -21.4% | [17] -13.3% | [18] -6.87%

COc1cc(-c2cc(/C=C3\C(=O)Nc4ccc(Cl)cc43)[nH]n2)cc(OC)c1OC
active: [1] 7% | [2] 9.62% | [8] -4.3% | [10] -18.3% | [11] 7.57% | [15] -10.2% | [17] 6.98%
inactive: [3] 27.5% | [4] 23.9% | [5] 17.5% | [6] 41.1% | [7] 10.7% | [9] 20.4% | [12] 68.4% | [13] 17% | [14] 82.5% | [16] 34.2% | [18] 11.4% | [19] 24.8%

COc1cccc(C(=O)Nc2ccc(CN3CCc4nc5cc(OC)c(OC)cc5cc43)cc2)c1
inactive: [1] 54.1% | [2] 27.5% | [3] 42.4% | [4] 36.9% | [5] 21.7% | [6] 20.5% | [7] 28.7% | [8] 25.7% | [9] 24.1% | [10] 40% | [11] 46.8% | [12] 64.8% | [13] 57.1% | [14] 74.2% | [15] 31.8% | [16] 53.1% | [17] 61.2% | [19] 32.4%

Cn1c([N+](=O)[O-])cnc1/C=C1\Oc2ccc(Cl)cc2C1=O
active: [1] -10.9% | [2] -31.9% | [3] -23% | [4] -2.7% | [5] -22.9% | [7] -11.8% | [8] -1.82% | [10] 0.916% | [11] -17.3% | [12] -20.4% | [13] -4.09% | [14] -10.2% | [15] -19.3% | [16] -26.8% | [17] -24.1%
inactive: [6] 12.3% | [9] 11.6% | [19] 78.1%

O=C(Nc1cccc(-n2cc(-c3ccncc3)c(-c3ccc(O)c(Cl)c3)n2)c1)c1ccc(N2CCOCC2)c(C(F)(F)F)c1
inactive: [1] 57.5% | [2] 13.1% | [3] 73.4% | [4] 29.3% | [5] 26.5% | [6] 71.7% | [7] 20.2% | [8] 40.2% | [9] 18% | [11] 30.7% | [12] 37.8% | [13] 69.3% | [14] 64.2% | [16] 60.4% | [17] 33.5% | [18] 43.1% | [19] 36.4%
active: [10] -18%
